TTR transcr act: activators of transthyretin transcription. SH-SY5Y TTR promoter Gaussia luciferase, luminescence; 100% = recombinant luciferase protein wells. activation, % at 16.7 µM. actives 1.3% (n = 92,000);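 active = activation above the mean of all tested compounds plus 3 SD, cut at about 9.5% in these data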;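 note: cells exposed to compounds for one day before reading; 0% = median of all test compound wells on the plate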
TTR inh HuH7: HuH7 TTR transcription inhibition, counter-screen; actives 4% (n = 1,100); shares compounds with TTR transcr act; HuH7 TTR promoter-Gaussia luciferase reporter, luminescence; AID 1117279; inhibition, % at 16.7 µM;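 active = average inhibition above the solvent-only control wells' mean plus 3 SD, cut at about 15% in these data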;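 note: 0% = cells with DMSO only and 100% = cells with inhibitor control FD; inhibitors lower well luminescence so higher value means more inhibition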
TTR up confirm: human TTR transcription activation, confirmation; shares compounds with TTR transcr act; SHSY5Y TTR promoter Gaussia luciferase, luminescence; 100% = purified Lucia enzyme wells, no cells; activation, % at 16.7 µM; 1,100 tested, under 10 active;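 active = mean activation above a set limit taken from the earlier primary screen, cut at about 11% in these data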;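 note: 0% = DMSO-treated cells and 100% = recombinant Lucia luciferase without cells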
* = called active by the depositor. Many of the other results were omitted from the sample, so hits are more common in it than they were.

How did CCn1c(=O)n2n(c1=O)[C@]1(C=C(C)C2)CN(Cc2ccc(OC)cc2OC)C(NC(=O)c2ccccc2)=N1 do in these assays?
TTR transcr act: 1

How did COc1ccc(-n2nnnc2SC(C)C(N)=O)cc1 (centres undefined) do in these assays?
TTR transcr act: 2

Results for C[C@]12C(=O)N(c3ccccc3)C(=O)N1[C@H]1c3ccccc3OC[C@@H]1[C@H]2c1ccccc1 ?
TTR transcr act: 11*

How did O=C(COc1ccccc1C(=O)NCc1ccccc1)Nc1ccc(I)cc1 do in these assays?
TTR transcr act: 0

What do the screens show for `COc1ccc2c(c1)[C@@]1(NCCc3c1[nH]c1ccc(OC)cc31)C(=O)N2C`?
TTR transcr act: 0

How did Cc1cc(-c2ccccc2)[nH]c(=O)c1C#N do in these assays?
TTR transcr act: 0

Results for COc1ccc(-c2nc(NC(=O)Cn3c(=O)oc4ccccc43)sc2C)cc1 ?
TTR transcr act: -2

How did CCOC(=O)C1(Cc2ccc(OC)cc2)CCN(C(=O)c2cncs2)CC1 do in these assays?
TTR transcr act: 9.7*; TTR inh HuH7: -2; TTR up confirm: 0

Results for COc1ccc(Cc2nnc(NC(=O)c3cccs3)s2)cc1OC ?
TTR transcr act: 15*; TTR inh HuH7: -30; TTR up confirm: 0

How did Cc1nc(SCC(N)=O)[nH]c(=O)c1C do in these assays?
TTR transcr act: 4

Results for COc1ccc(CC(=O)N2CCc3ccccc32)cc1 ?
TTR transcr act: 21*; TTR inh HuH7: -24; TTR up confirm: 0

How did O=C(CSc1nnc(CNC(=O)c2ccccc2)o1)NCc1ccc2c(c1)OCO2 do in these assays?
TTR transcr act: 17*; TTR inh HuH7: -16; TTR up confirm: 0

Results for Cc1cc(C(=O)N/N=C/c2cccc(OC(=O)c3cccc(Br)c3)c2)n[nH]1 ?
TTR transcr act: -2

Results for O=C(N1CCC(Cc2ccccc2)CC1)n1ncc(C(O)(c2ccccc2)c2ccccc2)n1 ?
TTR transcr act: -1

What do the screens show for `CCCC1CCC(C(=O)n2nc(N)c3cc4ccc(OC)cc4nc32)CC1` (centres undefined)?
TTR transcr act: -1

Results for Cc1ccccc1CN1CCCCC(NC(=O)C(C)(C)C)C1=O (centres undefined) ?
TTR transcr act: 2

Results for Cc1ccccc1CN1CCCCC(NC(=O)c2cccc(C(F)(F)F)c2)C1=O (centres undefined) ?
TTR transcr act: -1

How did CN1C2=N[C@@H](c3ccc4ccccc4c3)CC(=O)N2/C(=C\c2ccccc2)[C@H]1c1ccccc1 do in these assays?
TTR transcr act: -1

How did CN1[C@H](Cc2ccccc2)COc2cccc(F)c2S1(=O)=O do in these assays?
TTR transcr act: -2

Results for C[C@H](CO)N1C[C@H](C)[C@H](CN(C)C(=O)Nc2cccc3ccccc23)Oc2ncc(Br)cc2C1=O ?
TTR transcr act: -1

How did COC(=O)C(C[N+](=O)[O-])C1=C(O)CC(C)(C)CC1=O (centres undefined) do in these assays?
TTR transcr act: 0

How did COc1ccc(COC[C@H](C)N2C[C@@H](C)[C@H](CN(C)S(=O)(=O)c3ccc(F)cc3)OCCCC[C@H](C)Oc3ccc(NC(=O)Nc4ccccc4)cc3C2=O)cc1 do in these assays?
TTR transcr act: -2

How did COC(=O)[C@]12C[C@H](CC(=O)NCC3CCCCC3)C(=O)N(Cc3ccc4c(c3)OCO4)C1=C[C@H](C(C)C)O[C@@H]2C1CC1 do in these assays?
TTR transcr act: 1

What do the screens show for `COc1ccc(S[C@]2(C(=O)N3CCN(c4ncccn4)CC3)CC(=O)N(C(=O)C3CC3)[C@@H]2c2ccc(OC)cc2)cc1`?
TTR transcr act: 7

What do the screens show for `C[C@H]1[C@@H](OC(=O)Nc2ccccc2C(F)(F)F)CC[C@@]23CCCN2C(=O)CCC[C@@H]13`?
TTR transcr act: 4

What do the screens show for `CC(C)CN(CCCNC(=O)CN1C(=O)COc2ccc(S(=O)(=O)N3CCC(C)CC3)cc21)CC(C)C`?
TTR transcr act: 0

What do the screens show for `CCN1CCN(Cc2ccc(NC(=O)c3ccc(C)c(NC(=O)c4cc(-c5ccc(Br)cc5)n[nH]4)c3)cc2C(F)(F)F)CC1`?
TTR transcr act: -4

What do the screens show for `CC(c1ccccc1)N1CC[C@H]2C=CC[C@@H](C(=O)Nc3ccc(F)c(F)c3)[C@H]2C1=O` (some centres undefined)?
TTR transcr act: -1

Results for N#Cc1ccc(OCC(O)CN2CCC(C(O)(c3ccccc3)c3ccccc3)CC2)cc1 (centres undefined) ?
TTR transcr act: 1

What do the screens show for `Nc1[nH]c2cc(C(F)(F)F)ccc2c1C(=O)N1CCN(CCc2ccccc2)CC1`?
TTR transcr act: -1

How did COc1cc(-c2n[nH]c(=S)n2-c2ccccc2C(F)(F)F)cc(OC)c1OC do in these assays?
TTR transcr act: 9.9*; TTR inh HuH7: -16; TTR up confirm: 1

How did CC(C)CNC(=O)CSc1nnc2ccccn12 do in these assays?
TTR transcr act: 11*; TTR inh HuH7: -4; TTR up confirm: 12*

What do the screens show for `O=S(Cc1ccccc1)c1ccccc1` (centres undefined)?
TTR transcr act: 1

Results for C[C@H]1[C@H](NC(=O)c2ccc(Cl)c(C(F)(F)F)c2)CC[C@@]23CCCN2C(=O)CCC[C@@H]13 ?
TTR transcr act: -1

How did Cc1ccc(NC(=S)N(C)N)cc1Cl do in these assays?
TTR transcr act: 1

What do the screens show for `Cn1c(=O)n(CCC(=O)O)c2ccccc21`?
TTR transcr act: -1

How did COc1ccc(CNC2CCC23CCC(C)CC3)cc1 (centres undefined) do in these assays?
TTR transcr act: 3

What do the screens show for `CC1(c2cccc(Br)c2)NC(=O)N(CC(=O)Nc2ccc(N3CCCCC3)cc2)C1=O` (centres undefined)?
TTR transcr act: 0

What do the screens show for `Cc1cc(Br)ccc1OCCNCc1ccccc1`?
TTR transcr act: -1

Results for CC(C)(Cc1nc2ccccc2[nH]1)C(=O)O ?
TTR transcr act: 2

What do the screens show for `COCCN(C(=O)c1ccc(N(C)S(=O)(=O)c2ccc(C)cc2)cc1)c1c(N)n(CC(C)C)c(=O)[nH]c1=O`?
TTR transcr act: 9.8*; TTR inh HuH7: 5; TTR up confirm: 0

How did C[C@H]1CCCN1c1ccc2c(c1)O[C@@H]1CCN(C1)S2(=O)=O do in these assays?
TTR transcr act: 3

What do the screens show for `Cc1ccccc1C(=O)NC1CCCCN(C(C)C)C1=O` (centres undefined)?
TTR transcr act: 1

Results for Cc1ccc(S(=O)(=O)N2CCCCC2)cc1C(=O)NCc1ccncc1 ?
TTR transcr act: 0

What do the screens show for `C[C@H]1C2CC(OC(=O)Nc3cccc(C(F)(F)F)c3)C(C2)[C@H]2CCCCN21` (some centres undefined)?
TTR transcr act: -2

How did Cc1ccccc1-c1nc(-c2cccnc2)no1 do in these assays?
TTR transcr act: -1

What do the screens show for `CCN1CCCCC(NC(=O)c2ccccc2OC)C1=O` (centres undefined)?
TTR transcr act: 0

How did Cc1ccc(C(=O)n2ccc3ccc(-c4ccc5ccn(Cc6ccc(C#N)cc6)c5c4)cc32)cc1 do in these assays?
TTR transcr act: 0
